Measured values as given in PubChem BioAssay AID602230 (The Scripps Research Institute Molecular Screening Center, 2012).
In all, about 1,400 compounds went through this assay and about 450 (32%) were called active. Not all results are given here. Values without a mark were called inactive. Rule as the data show it: active = inhibition above about 16%; inactive = the rest.

molecular target: Lon protease (Escherichia coli (strain K12)) (UniProt P0A9M0); assay: E. coli Lon protease inhibitor retest, confirmation, biochemical, fluorescence polarization (AID 602230);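 also: 0% = enzyme with probe and DMSO and 100% = no enzyme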; conditions: purified E. coli Lon, at 7.94 µM, hits give high values
Sequence (P0A9M0 whole entry, looked up): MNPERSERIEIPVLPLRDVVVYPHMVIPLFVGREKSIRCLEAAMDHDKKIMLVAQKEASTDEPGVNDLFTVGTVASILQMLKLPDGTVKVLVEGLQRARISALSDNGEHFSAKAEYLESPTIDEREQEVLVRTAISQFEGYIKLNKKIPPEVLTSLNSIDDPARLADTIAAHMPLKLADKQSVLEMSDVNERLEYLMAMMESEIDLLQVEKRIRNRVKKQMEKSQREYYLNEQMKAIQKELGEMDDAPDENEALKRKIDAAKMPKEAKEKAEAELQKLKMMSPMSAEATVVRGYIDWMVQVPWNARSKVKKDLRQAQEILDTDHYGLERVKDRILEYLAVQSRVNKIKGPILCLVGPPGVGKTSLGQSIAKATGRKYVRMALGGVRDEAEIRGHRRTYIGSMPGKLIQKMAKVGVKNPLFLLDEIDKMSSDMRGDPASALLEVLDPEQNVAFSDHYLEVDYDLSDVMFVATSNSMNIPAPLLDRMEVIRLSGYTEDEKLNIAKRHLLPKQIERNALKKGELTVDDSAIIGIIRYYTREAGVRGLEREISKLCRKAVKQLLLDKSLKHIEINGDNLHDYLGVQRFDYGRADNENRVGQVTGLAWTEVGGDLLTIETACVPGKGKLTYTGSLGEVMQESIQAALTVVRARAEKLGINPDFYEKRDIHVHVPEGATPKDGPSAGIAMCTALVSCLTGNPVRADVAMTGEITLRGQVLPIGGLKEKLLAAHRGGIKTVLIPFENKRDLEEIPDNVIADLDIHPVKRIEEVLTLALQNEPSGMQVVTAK

Row | Structure (SMILES) | inhibition
1 | CCCC(O)(CCC)C(=O)NN(C(=O)CCl)c1cccc(C)c1 | -3.35%
2 | COc1ncnc2c1N=C1CC(C)(C)CC(N)=C1S2 | 111% (active)
3 | Nc1ccccc1/C=N\N=C/c1ccccc1N | 8.46%
4 | O=C1c2ccccc2C(=O)c2c1cccc2N1CCN(CCO)CC1 | 27.1% (active)
5 | CCOC(=O)N1CCC(NC(=O)Cc2cn(C)c3ccccc23)CC1 | -16.7%
6 | Cc1ccc(S(=O)(=O)CCC(=O)OCc2ccccc2)cc1 | -7.16%
7 | CCCCOCCCNC(=O)C[C@@H]1C[C@@]2(C(=O)OC)CCCCC=C2N(CCC2=CCCCC2)C1=O | 9.11%
8 | COc1ccc(-c2onc3ccc(C(C)=O)cc23)cc1 | 182% (active)
9 | NS(=O)(=O)c1ccc(NC(=O)COC(=O)c2c3c(nc4ccccc24)/C(=C\c2ccc4c(c2)OCO4)CCC3)cc1 | 4.57%
10 | Cc1cccc(N2CCC(NCc3c(C(=O)N4CCCCC4)nc4c(C)cccn34)CC2)c1 | -4.25%
11 | CCOCCN(C=O)c1cccc(OC)c1 | -7.16%
12 | Cc1cc2nc3c(=O)n(Cc4ccccc4)c(=O)[nH]c3nc2cc1N | 153% (active)
13 | CCCN(CCC)C(=O)C1c2ccccc2Oc2ccccc21 | -11.4%
14 | NC(=O)c1ccc(NC(=O)COC(=O)c2c3c(nc4ccccc24)/C(=C\c2ccc4c(c2)OCO4)CCC3)cc1 | -8.01%
15 | Cc1coc2c(O)cc3c(c12)OC1(N2CCCCC2)C(=O)NCCCC31 (stereo unspecified) | 6.1%
16 | CC1(C)OC(=O)C(=CNC(CO)C(=O)O)C(=O)O1 (stereo unspecified) | -19.2%
17 | O=C(COC(=O)Cn1cnc2ccccc21)Nc1cccc2c1C(=O)c1ccccc1C2=O | 79.2% (active)
18 | O=C1c2cccc3c([N+](=O)[O-])ccc(c23)C(=O)N1CC1CCCO1 (stereo unspecified) | 34.9% (active)
19 | O=S(=O)([N-]c1nc2ccccc2nc1-[n+]1ccc(Cc2ccccc2)cc1)c1ccc(Br)s1 | -2.35%
20 | O=C1C2C3C=CC(C4CC34)C2C(=O)N1/N=C/c1ccc(-c2ccccc2[N+](=O)[O-])o1 (stereo unspecified) | 1.11%
21 | COc1cc(C(=O)NCc2ccc3c(c2)cc(C)n3C)cc(OC)c1OC | -12.4%
22 | O=C(COC(=O)CCc1c[nH]c(=O)[nH]1)Nc1ccccc1Cl | 51.4% (active)
23 | COc1ccc(Nc2nc(-c3cccnc3)nc3ccccc23)cn1 | 39.8% (active)
24 | CCc1ccc(NC(=O)C(=O)N/N=C(\C)CC(=O)NCCOC)cc1 | -6.81%

Row | Structure (SMILES) | inhibition
25 | Oc1ccc(N=Cc2sc3ccccc3c2Cl)cc1 | -21.5%
26 | Oc1ccc2ccccc2c1N=Nc1nccs1 | 3.97%
27 | CNS(=O)(=O)c1ccc2c(c1)[nH]c(=S)n2C | 4.74%
28 | N#CC1=C(N)OC2=C(C(=O)CCC2)C1C1CC=CCC1 (stereo unspecified) | 2.64%
29 | O=C(COC(=O)c1ccccc1C(=O)N1CCN(c2ccccc2)CC1)NCc1ccccc1 | 5.02%
30 | COc1ccc(Nc2ccc([N+](=O)[O-])cn2)cn1 | -45.8%
31 | COCCn1c(N)c(NCc2ccccc2)c(=O)[nH]c1=O | 7.51%
32 | COc1ccc(N2CCN(C3CCCCC3NS(=O)(=O)c3ccccc3)CC2)cc1 (stereo unspecified) | -0.98%
33 | Cc1cccn2c(=O)c3cc(C#N)c(=NC(=O)c4cccnc4)n(CC4CCCO4)c3nc12 (stereo unspecified) | -2.72%
34 | Cc1ccc2c(c1)nnc1nnc(SCC(=O)O)n12 | 33.8% (active)
35 | O=C(CN1CCCSc2ccccc21)N1CCN(S(=O)(=O)c2cccc(F)c2)CC1 | 40.1% (active)
36 | CN(C)Cc1c(C(=O)N/N=C/c2ccccc2OCc2ccc(F)cc2)nnn1-c1nonc1N | 4.47%
37 | COc1ccc(-c2nc(CS(=O)CC(=O)NCc3ccccn3)c(C)o2)cc1 (stereo unspecified) | 64.8% (active)
38 | Cc1ccccc1Nc1nc(N)nc(CN2CCN(c3ccccn3)CC2)n1 | 3.69%
39 | Clc1ccccc1CSc1nnc(-c2ccco2)c(-c2ccco2)n1 | -6.52%
40 | CC(C(=O)NC1CCCC1)N1CCN(S(=O)(=O)c2ccccc2Cl)CC1 (stereo unspecified) | -0.03%
41 | CN1c2ccc(C=O)c3c(C=O)ccc(c23)N(C)C1(C)C | 68.6% (active)
42 | CCCSc1ccc([C@H]2N[C@@](Cc3ccccc3)(C(=O)OC)[C@H]3C(=O)N(C)C(=O)[C@@H]23)cc1 | -4.5%
43 | COc1ccc(S(=O)(=O)N2CCOCC2)cc1NC(=O)Cc1c(F)cccc1Cl | -1.93%
44 | Cc1ccc2nc3c(cc(C(=O)NCCc4ccccc4)c(=N)n3CC3CCCO3)c(=O)n2c1 (stereo unspecified) | 3.71%
45 | COc1ccc2[nH]c(C)c(CCN(Cc3cccs3)C(=S)Nc3ccccc3OC)c2c1 | 3.35%
46 | CC1=NN(C(=O)CCc2ccccc2O)C(O)(C(F)(F)F)C1 (stereo unspecified) | 9.05%
47 | COc1ccc(CC(=O)Nc2ccc(-c3nnc(-c4ccccc4)o3)cc2)cc1 | -10.3%
48 | COc1ccc(C2c3ccc(O)cc3Oc3ncn(CCCO)c(=N)c32)cc1OC (stereo unspecified) | -7.63%

Row | Structure (SMILES) | inhibition
49 | Cc1cccc(C)c1N1CCN(S(=O)(=O)N2CCOCC2)CC1 | -4.84%
50 | COc1cccc2sc(N(CCCN(C)C)C(=O)CCS(=O)(=O)c3ccccc3)nc12 | 7.07%
51 | COC(=O)C[n+]1cccc2ccccc21 | 116% (active)
52 | O=C(COC(=O)C12CC3CC(CC(O)(C3)C1)C2)NC12CC3CC(CC(C3)C1)C2 | -2.17%
53 | c1ccc(C(=NNc2nc3ccccc3s2)c2ccccn2)cc1 | 134% (active)
54 | COc1ccc(C(=O)NC(C)CCc2ccccc2)c(OC)c1 (stereo unspecified) | -4.57%
55 | CC(=O)NC(=S)Nc1ccc(NC(=S)NC(=O)c2ccc([N+](=O)[O-])cc2)cc1 | -6.29%
56 | COCCOC(=O)c1sc(=S)n(CCOC)c1N | 27.9% (active)
57 | CC/C(C)=N/Nc1nc2sc3c(c2c(=O)[nH]1)CC(C)(C)OC3 | 15.3%
58 | Cc1ccn2cc(-c3nonc3C)cc2c1 | 5.46%
59 | Cc1ccc(NC(=O)Cc2nnc(SCC(=O)Nc3nncs3)n2C)cc1 | -64.9%
60 | Cc1cc(Br)cn2c(Cc3ccsc3)c(-c3ccc(C#N)cc3)nc12 | 45.3% (active)
61 | CCCn1c(SCC(=O)Nc2c(C)cccc2C)nnc1C(C)C | -13.9%
62 | COc1cc([C@H](Cc2ccccc2)NC(C)=O)oc(=O)c1 | 28.5% (active)
63 | Nc1ccc2nc3c(=O)[nH]c(=S)[nH]c3nc2c1 | 198% (active)
64 | O=C1C=C(NCCNc2c(F)c(F)c(CO)c(F)c2F)CCC1 | -15.4%
65 | COCCNC(=O)Nc1ccc2nc(-c3ccco3)c(-c3ccco3)nc2c1 | 23.4% (active)
66 | COc1ccc(OC)c(NC(=O)Cc2cccs2)c1 | -9.37%
67 | O=C(C1=C(O)C(=O)N(c2ncccn2)C1c1cccs1)c1ccco1 (stereo unspecified) | 7.23%
68 | COc1ccc(C2=CC(c3cccc(OC)c3)n3nnnc3N2)cc1 (stereo unspecified) | 17% (active)
69 | COc1ccc(C(=O)NCc2nnc(SCCOc3ccccc3)n2C)cc1 | -3.94%
70 | COc1ccccc1-c1cc2nc(NCc3cccc(Cl)c3)ccn2n1 | 2.95%
71 | CCN(CC)CCCNC(=O)c1cn(C)c2ccc(S(=O)(=O)N(C)C3CCCCC3)cc2c1=O | -0.99%
